Test results reported in PubChem BioAssay AID1159580 (chemical genetic matrix, 2015).
Values joined by “and” are separate entries in the source; they are usually repeats but may differ in a detail not shown here. Identical values can stand only once. The campaign covered roughly 5,500 compounds. About 2,000 (36%) were called active. Inconclusive results (about 18%) are left out. Rule as the data show it: active = normalized growth mostly below about 0.91 (no sharp cut-off); inconclusive = no clear call, values can overlap the other calls; inactive = mostly above about 0.92. The list shows a part of the results.

Assay: chemical genetic growth profiling, strain panel (AID 1159580);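 also: tested at 20 µM; growth read once vehicle control cultures reached saturation at 30 °C; 1 = growth at the plate median or of vehicle wells; lower values mean less growth of the strain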
Conditions: S. cerevisiae deletion strains, growth OD

Measured: normalized growth

CCCCCCCCCCCCCCCC[n+]1ccccc1
active: locus YAL013W, strain DEP1, hits give low values 0.0574 | locus YAL021C, strain ccr4, hits give low values 0.0611 | locus YAL026C, strain drs2, hits give low values 0.0581 | locus YAL030W, strain snc1, hits give low values 0.0525 | locus YBL061C, strain skt5, hits give low values 0.0581 | locus YBR009C, strain hhf1, hits give low values 0.0558 | locus YBR021W, strain FUR4, hits give low values 0.0963 | locus YBR023C, strain chs3, hits give low values 0.0594 | locus YBR171W, strain sec66, hits give low values 0.0739 | locus YBR229C, strain ROT2, hits give low values 0.0303 | locus YBR231C, strain swc5, hits give low values 0.0577 | locus YBR279W, strain paf1, hits give low values 0.0555 | locus YCL011C, strain gbp2, hits give low values 0.053 | locus YCL016C, strain dcc1, hits give low values 0.0599 | locus YCL029C, strain bik1, hits give low values 0.058 | locus YCL061C, strain MRC1, hits give low values 0.0607 | locus YCL069W, strain vba3, hits give low values 0.0581 | locus YCR088W, strain abp1, hits give low values 0.0584 | locus YDL005C, strain med2, hits give low values 0.0695 | locus YDL035C, strain GPR1, hits give low values 0.0498 | locus YDL040C, strain nat1, hits give low values 0.0541 | locus YDL074C, strain BRE1, hits give low values 0.0827 | locus YDL101C, strain DUN1, hits give low values 0.0526 | locus YDL134C, strain PPH21, hits give low values 0.0538 | locus YDL185W, strain tfp1, hits give low values 0.0538 | locus YDL192W, strain arf1, hits give low values 0.0595 | locus YDR001C, strain nth1, hits give low values 0.0571 | locus YDR069C, strain doa4, hits give low values 0.0582 | locus YDR101C, strain arx1, hits give low values 0.0554 | locus YDR137W, strain rgp1, hits give low values 0.0947 | locus YDR150W, strain NUM1, hits give low values 0.0551 | locus YDR159W, strain sac3, hits give low values 0.0818 | locus YDR162C, strain NBP2, hits give low values 0.047 | locus YDR195W, strain ref2 0.109 | locus YDR297W, strain sur2, hits give low values 0.0517 | locus YDR318W, strain mcm21, hits give low values 0.0596 | locus YDR334W, strain swr1, hits give low values 0.061 | locus YDR335W, strain msn5, hits give low values 0.0563 | locus YDR388W, hits give low values 0.0552 | locus YDR392W, strain spt3, hits give low values 0.068 | locus YDR502C, strain sam2, hits give low values 0.0615 | locus YEL003W, strain gim4, hits give low values 0.0501 | locus YEL037C, strain rad23, hits give low values 0.0542 | locus YEL061C, strain CIN8 (second series), hits give low values 0.0582 | locus YEL061C, strain CIN8, hits give low values 0.0502 | locus YER015W, strain faa2, hits give low values 0.0581 | locus YER016W, strain bim1, hits give low values 0.0593 | locus YER110C, hits give low values 0.0712 | locus YER111C, strain swi4, hits give low values 0.0669 | locus YER155C, strain BEM2 (second series), hits give low values 0.0821 | locus YER155C, strain BEM2, hits give low values 0.0622 | locus YER167W, strain BCK2, hits give low values 0.0514 | locus YFR010W, strain ubp6, hits give low values 0.0662 | locus YGL078C, strain dbp3, hits give low values 0.0557 | locus YGL086W, strain mad1, hits give low values 0.0563 | locus YGL167C, strain pmr1, hits give low values 0.0673 | locus YGL173C, strain kem1, hits give low values 0.0629 | locus YGL227W, strain vid30, hits give low values 0.062 | locus YGL240W, strain doc1, hits give low values 0.0671 | locus YGL248W, strain PDE1, hits give low values 0.0451 | locus YGL253W, strain hxk2, hits give low values 0.0516 | locus YGR135W, strain pre9, hits give low values 0.0612 | locus YGR252W, strain gcn5, hits give low values 0.17 | locus YHR013C, strain ard1, hits give low values 0.0961 | locus YHR027C, strain rpn1, hits give low values 0.0594 | locus YHR030C, strain SLT2, hits give low values 0.0512 and 0.0945 | locus YHR079C, strain IRE1 (second series), hits give low values 0.0605 | locus YHR079C, strain IRE1, hits give low values 0.11 | locus YHR094C, strain hxt1, hits give low values 0.0564 | locus YHR129C, strain ARP1, hits give low values 0.0537 | locus YHR142W, strain chs7, hits give low values 0.0693 | locus YHR200W, strain rpn10, hits give low values 0.0581 | locus YIL066C, strain RNR3, hits give low values 0.0411 | locus YIL073C, strain SPO22, hits give low values 0.106 | locus YIL125W, strain kgd1, hits give low values 0.0545 | locus YIR030C, strain dcg1, hits give low values 0.0571 | locus YJL092W, strain hpr5, hits give low values 0.0574 | locus YJL095W, strain BCK1 (second series), hits give low values 0.0528 | locus YJL095W, strain BCK1, hits give low values 0.0624 and 0.0966 | locus YJL115W, strain asf1, hits give low values 0.0684 | locus YJL129C, strain trk1, hits give low values 0.0768 | locus YJL134W, strain LCB3, hits give low values 0.047 | locus YJL154C, strain vps35, hits give low values 0.057 | locus YJL164C, strain tpk1, hits give low values 0.0549 | locus YJL166W, strain qcr8, hits give low values 0.0563 | locus YJL168C, strain set2, hits give low values 0.0564 | locus YJL187C, strain SWE1 (second series), hits give low values 0.0398 | locus YJL187C, strain SWE1, hits give low values 0.0529 | locus YJR043C, strain POL32, hits give low values 0.0648 | locus YJR066W, strain TOR1, hits give low values -0.000212 | locus YKL009W, strain mrt4, hits give low values 0.0643 | locus YKL068W, hits give low values 0.0564 | locus YKL085W, strain MDH1 (second series), hits give low values 0.0485 | locus YKL085W, strain MDH1, hits give low values 0.0485 | locus YKL160W, strain elf1, hits give low values 0.058 | locus YKR001C, strain vps1, hits give low values 0.0609 | locus YKR026C, strain gcn3, hits give low values 0.058 | locus YKR091W, strain srl3, hits give low values 0.0563 | locus YLL001W, strain dnm1, hits give low values 0.0595 | locus YLL026W, hits give low values 0.0533 | locus YLL041C, strain sdh2, hits give low values 0.0527 | locus YLR027C, strain aat2, hits give low values 0.0516 | locus YLR039C, strain RIC1, hits give low values 0.101 | locus YLR058C, strain SHM2, hits give low values 0.0432 | locus YLR102C, strain apc9, hits give low values 0.058 | locus YLR113W, strain HOG1, hits give low values 0.126 | locus YLR221C, strain rsa3, hits give low values 0.0565 | locus YLR258W, strain gsy2, hits give low values 0.0549 | locus YLR262C, strain YPT6 (second series), hits give low values 0.0739 | locus YLR262C, strain YPT6, hits give low values 0.0999 | locus YLR268W, strain sec22, hits give low values 0.0648 | locus YLR320W, strain mms22, hits give low values 0.0701 | locus YLR330W, strain CHS5, hits give low values 0.0543 | locus YLR342W, strain FKS1 (second series), hits give low values 0.0596 | locus YLR342W, strain FKS1, hits give low values 0.0608 | locus YLR357W, strain rsc2, hits give low values 0.119 | locus YLR370C, strain arc18, hits give low values 0.0588 | locus YLR371W, strain rom2, hits give low values 0.0606 | locus YLR384C, strain iki3, hits give low values 0.0569 | locus YLR418C, strain cdc73, hits give low values 0.0923 | locus YML016C, strain PPZ1, hits give low values 0.0531 | locus YML032C, strain rad52, hits give low values 0.0676 | locus YML120C, strain ndi1, hits give low values 0.0532 | locus YML124C, strain tub3, hits give low values 0.0589 | locus YMR058W, strain fet3, hits give low values 0.0569 | locus YMR078C, strain ctf18, hits give low values 0.0681 | locus YMR125W, strain sto1, hits give low values 0.0655 | locus YMR129W, hits give low values 0.0538 | locus YMR205C, strain PFK2, hits give low values 0.0777 | locus YMR223W, strain ubp8, hits give low values 0.061 | locus YMR231W, strain pep5, hits give low values 0.0645 | locus YMR307W, strain GAS1, hits give low values 0.134 | locus YNL067W, strain RPL9B, hits give low values 0.0493 | locus YNL071W, strain lat1, hits give low values 0.0582 | locus YNL153C, strain GIM3, hits give low values 0.0537 | locus YNL183C, strain NPR1, hits give low values -0.00168 | locus YNL209W, strain ssb2, hits give low values 0.0552 | locus YNL233W, strain BNI4, hits give low values 0.0562 | locus YNL248C, strain rpa49, hits give low values 0.0711 | locus YNL250W, strain rad50, hits give low values 0.0768 | locus YNL271C, strain bni1, hits give low values 0.0589 | locus YNL298W, strain CLA4, hits give low values 0.0577 | locus YNL307C, strain MCK1, hits give low values 0.0655 | locus YNL322C, strain KRE1 (second series), hits give low values 0.06 | locus YNL322C, strain KRE1, hits give low values 0.048 | locus YNR049C, strain mso1, hits give low values 0.0552 | locus YNR052C, strain pop2, hits give low values 0.0583 | locus YOL147C, strain pex11, hits give low values 0.0569 | locus YOR001W, strain rrp6, hits give low values 0.0649 | locus YOR061W, strain CKA2, hits give low values 0.0309 | locus YOR069W, strain VPS5, hits give low values 0.0516 | locus YOR070C, strain gyp1, hits give low values 0.0562 | locus YOR080W, strain dia2, hits give low values 0.0607 | locus YOR083W, strain WHI5, hits give low values 0.0593 | locus YOR106W, strain vam3, hits give low values 0.0617 | locus YOR136W, strain idh2, hits give low values 0.0704 | locus YOR144C, strain elg1, hits give low values 0.0544 | locus YOR184W, strain ser1, hits give low values 0.0674 | locus YOR231W, strain MKK1, hits give low values 0.0972 | locus YOR265W, strain rbl2, hits give low values 0.0533 | locus YOR270C, strain vph1, hits give low values 0.0863 | locus YOR290C, strain snf2, hits give low values 0.0573 | locus YOR316C, strain cot1, hits give low values 0.0567 | locus YPL051W, strain arl3, hits give low values 0.06 | locus YPL055C, strain LGE1, hits give low values 0.0709 | locus YPL078C, strain atp4, hits give low values 0.0604 | locus YPL106C, strain sse1, hits give low values 0.0881 | locus YPL240C, strain hsp82, hits give low values 0.0535 | locus YPL241C, strain CIN2, hits give low values 0.0502 | locus YPL256C, strain CLN2, hits give low values 0.113 | locus YPR119W, strain clb2, hits give low values 0.0599 | locus YPR141C, strain kar3, hits give low values 0.0617 | locus YPR163C, strain tif3, hits give low values 0.0683 | locus YPR167C, strain met16, hits give low values 0.06 | strain wtn01, hits give low values 0.061
